Test results published in PubChem BioAssay (Tox21).
Inconclusive results are not listed. Active and inactive are the calls of the source. Unless noted, calls come from the whole dose curve; as a rule, active = well fitted curve in the direction sought with a large enough effect in the repeat runs; inconclusive = weak or mixed curves; inactive = no such curve, though single readings can be large; an effect the other way counts as inactive or inconclusive.

Columns and labels:
[1] = qHTS assay to identify small molecule antagonists of the thyroid receptor (TR) signaling pathway - cell viability counter screen (AID 743064); note: nearly all actives have a fitted effect of over 50% in size
In short: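 Plate GH3.TRE-Luc cells; incubate 4 h at 37 °C; add compound, then T3 to 1 nM final; incubate 23.5 h; add CellTiter-Fluor; incubate 30 min at 37 °C, 5% CO2; read fluorescence.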

[2] = qHTS assay to identify small molecule antagonists of the thyroid receptor (TR) signaling pathway (AID 743065); note: nearly all actives have a fitted effect of over 55% in size
In short: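 GH3.TRE-Luc rat pituitary cells carrying two TR response elements driving luciferase were plated for 4 h, given compound plus 1 nM T3 (final), and incubated 23.5 h at 37 C. ONE-Glo luminescence measured reporter inhibition; CellTiter-Fluor fluorescence tracked cytotoxicity.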

[3] = tested on: thyroid hormone receptor (rat, GH3 cells); assay: qHTS assay to identify small molecule agonists of the thyroid receptor (TR) signaling pathway (AID 743066; calls by dose curve)
[4] = target: Estrogen receptor (Homo sapiens) (UniProt P03372); assay: qHTS assay to identify small molecule antagonists of the estrogen receptor alpha (ER-alpha) signaling pathway (AID 743069; active = well fitted curve in the direction sought with a large enough effect in the signal ratio in the repeat runs, not every such curve was filed as active; the % refers to the signal ratio)
In short: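 Estradiol-stimulated ER-alpha-UAS-bla HEK293 cells, 18 hr compound exposure at 37C. LiveBLAzer B/G substrate, 2 hr RT, fluorescence read.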

[5] = qHTS assay to identify small molecule antagonists of the estrogen receptor alpha (ER-alpha) signaling pathway - cell viability counter screen (AID 743074; calls by dose curve;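 note: HEK293 cells carrying ER-alpha-UAS-bla reporter stimulated with 17beta-estradiol; nearly all actives have a fitted effect of over 45% in size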)
[6] = target: Estrogen receptor (Homo sapiens) (UniProt P03372); assay: qHTS assay to identify small molecule agonists of the estrogen receptor alpha (ER-alpha) signaling pathway (AID 743075; calls by dose curve;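 note: HEK293 GripTite cells with ER-alpha and UAS-driven beta-lactamase reporter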)
[7] = qHTS assay to identify small molecule antagonists of the estrogen receptor alpha (ER-alpha) signaling pathway using the BG1 cell line (AID 743080; calls by dose curve;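 note: BG1 cells stimulated with 17beta-estradiol alongside compound; nearly all actives have a fitted effect of over 25% in size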; note: potency is the fitted concentration of half-maximal effect)
In short: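 Luminescence from a 4×ERE-luciferase reporter in BG1-Luc-4E2 cells served as read-out. Cells, pre-cultured 5 days in stripped-serum phenol-red-free medium, were exposed to compound with 17beta-estradiol co-stimulation for 21.5 h at 37 C.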

[8] = qHTS assay to identify small molecule antagonists of the estrogen receptor alpha (ER-alpha) signaling pathway using the BG1 cell line - cell viability counter screen (AID 743081);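 note: compound given together with 17beta-estradiol as the ER stimulus; nearly all actives have a fitted effect of over 45% in size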
Aromatase (Homo sapiens) = Aromatase (Homo sapiens) (UniProt P11511); assay: qHTS assay to identify aromatase inhibitors (AID 743083); note: nearly all actives have a fitted effect of over 55% in size
[9] = qHTS assay to identify aromatase inhibitors - cell viability counter screen (AID 743084);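 note: cells stimulated with testosterone during compound exposure; nearly all actives have a fitted effect of over 55% in size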
[10] = target: Aryl hydrocarbon receptor (Homo sapiens) (UniProt P35869); assay: qHTS assay to identify small molecule that activate the aryl hydrocarbon receptor (AhR) signaling pathway (AID 743085); note: nearly all actives have a fitted effect of over 15% in size; note: potency is the fitted concentration of half-maximal effect;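 for activation: HG2L7.5c1 human HepG2 liver cells with stably integrated DRE-driven firefly reporter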
In short: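 Steps: seed HepG2-AhR-luc cells; allow 5 h at 37C; pin-transfer test compound or vehicle; incubate 24 h at 37C; add viability dye (30 min, 37C) and read fluorescence; add luciferase substrate (30 min, RT) and read luminescence.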

[11] = qHTS assay to identify small molecule that activate the aryl hydrocarbon receptor (AhR) signaling pathway - cell viability counter screen (AID 743086);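 note: HepG2 liver cells carrying the AhR DRE luciferase reporter; nearly all actives have a fitted effect of over 45% in size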
In short: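 HepG2-AhR-luc (HG2L7.5c1) cells, 4000/well, were preincubated 5 h at 37C, exposed to compound in qHTS format for 24 hr at 37C, then given CellTiter-Fluor for 30 min; viability was read as fluorescence in the reporter wells.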

[12] = target: Peroxisome proliferator-activated receptor gamma (Homo sapiens) (UniProt P37231); assay: qHTS assay to identify small molecule agonists of the peroxisome proliferator-activated receptor gamma (PPARg) signaling pathway (AID 743094; active = well fitted activation curve with a large enough effect in the signal ratio in the repeat runs, not every such curve was filed as active; the % refers to the signal ratio)
In short: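 Stably transfected HEK293H cells (GeneBLAzer PPARg UAS-bla) were incubated with test substances for 17 h at 37C after a 5 h pre-incubation; beta-lactamase activity was then detected by FRET substrate fluorescence.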

[13] = target: Peroxisome proliferator-activated receptor gamma (Homo sapiens) (UniProt P37231); assay: qHTS assay to identify small molecule antagonists of the peroxisome proliferator-activated receptor gamma (PPARg) signaling pathway (AID 743191; calls by dose curve; note: nearly all actives have a fitted effect of over 30% in size)
In short: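 GeneBLAzer PPARg UAS-bla HEK293H cells carrying a UAS-driven beta-lactamase reporter were plated at 3000 cells/well, preincubated 5 h at 37C, then given compound for 17 h at 37C; LiveBLAzer B/G FRET substrate was read after 1 h at room temperature.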

[14] = qHTS assay for small molecule agonists of the antioxidant response element (ARE) signaling pathway - cell viability counter screen (AID 743203; calls by dose curve; note: nearly all actives have a fitted effect of over 55% in size)
In short: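 Cells (ARE-bla HepG2, 2,000/well) receive DMSO-dissolved compounds after a 5 hrs rest. Plates incubate 16 hrs at 37C/5% CO2. CellTiter-Glo luminescence is then recorded after 30 min at room temperature.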

[15] = qHTS assay for small molecule activators of the heat shock response signaling pathway - cell viability counter screen (AID 743209); note: nearly all actives have a fitted effect of over 50% in size
In short: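 Quantitative HTS format, Tox21 10K library. HeLa cells carrying an HSE-driven beta-lactamase reporter were treated 5 h at 37 C, then assessed for viability by CellTiter-Glo luminescence.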

[16] = qHTS assay for small molecule activators of the heat shock response signaling pathway (AID 743210; active = well fitted activation curve with a large enough effect in the signal ratio in the repeat runs, with a control signal flat, not every such curve was filed as active; the % refers to the signal ratio;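 note: HeLa cells with beta-lactamase reporter driven by heat shock elements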)
In short: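 Reporter gene assay: HeLa cells stably bearing an HSE-bla construct, compound treatment 5 h at 37 C, LiveBLAzer substrate 2.5 h at RT, fluorescence intensity.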

[17] = target: Estrogen receptor (Homo sapiens) (UniProt P03372); assay: qHTS assay to identify small molecule agonists of the estrogen receptor alpha (ER-alpha) signaling pathway using the BG1 cell line (AID 743079); conditions: BG1Luc4E2 cells, ERE-luciferase agonist, 22 h; activation: at 70.3 µM (top of the series); note: nearly all actives have a fitted effect of over 20% in size
[18] = qHTS assay to identify small molecule antagonists of the peroxisome proliferator-activated receptor gamma (PPARg) signaling pathway - cell viability counter screen (AID 743194); note: nearly all actives have a fitted effect of over 55% in size
In short: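 PPARg-UAS-bla HEK293H cells were plated, rested 5 h at 37 C, then treated with compounds plus rosiglitazone (50 nM final) for 17 h at 37 C; viability was then read by CellTiter-Glo luminescence after 30 min at room temperature.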

[19] = qHTS assay for small molecule agonists of the antioxidant response element (ARE) signaling pathway (AID 743202; active = well fitted activation curve with a large enough effect in the signal ratio in the repeat runs, not every such curve was filed as active; the % refers to the signal ratio)
In short: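 Compounds delivered in DMSO to ARE-bla HepG2 cells (2,000 cells/well, pre-incubated 5 h) and left 16 h at 37 C. LiveBLAzer B/G FRET substrate then added for 2 h at RT before fluorescence reading.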
% is set by controls: 0 for no effect and ±100 for the full control effect.

Chain of Estrogen receptor (Homo sapiens) (P03372 whole entry, looked up): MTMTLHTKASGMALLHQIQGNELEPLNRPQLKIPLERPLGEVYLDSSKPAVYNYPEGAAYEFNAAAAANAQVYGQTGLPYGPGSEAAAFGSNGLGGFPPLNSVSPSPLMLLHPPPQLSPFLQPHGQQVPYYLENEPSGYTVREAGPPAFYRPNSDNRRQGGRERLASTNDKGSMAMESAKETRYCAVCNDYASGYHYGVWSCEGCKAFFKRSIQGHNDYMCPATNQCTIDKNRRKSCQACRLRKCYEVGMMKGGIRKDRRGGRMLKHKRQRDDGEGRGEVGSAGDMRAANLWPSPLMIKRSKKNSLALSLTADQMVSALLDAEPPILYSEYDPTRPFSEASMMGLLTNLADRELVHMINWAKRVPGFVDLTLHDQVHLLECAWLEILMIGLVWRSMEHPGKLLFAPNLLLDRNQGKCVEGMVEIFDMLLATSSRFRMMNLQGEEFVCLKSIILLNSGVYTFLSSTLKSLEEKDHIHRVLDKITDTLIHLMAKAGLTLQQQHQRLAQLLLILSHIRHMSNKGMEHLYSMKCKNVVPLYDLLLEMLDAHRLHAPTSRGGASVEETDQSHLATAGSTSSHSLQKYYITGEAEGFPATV
Chain of Aryl hydrocarbon receptor (Homo sapiens) (P35869 whole entry, looked up): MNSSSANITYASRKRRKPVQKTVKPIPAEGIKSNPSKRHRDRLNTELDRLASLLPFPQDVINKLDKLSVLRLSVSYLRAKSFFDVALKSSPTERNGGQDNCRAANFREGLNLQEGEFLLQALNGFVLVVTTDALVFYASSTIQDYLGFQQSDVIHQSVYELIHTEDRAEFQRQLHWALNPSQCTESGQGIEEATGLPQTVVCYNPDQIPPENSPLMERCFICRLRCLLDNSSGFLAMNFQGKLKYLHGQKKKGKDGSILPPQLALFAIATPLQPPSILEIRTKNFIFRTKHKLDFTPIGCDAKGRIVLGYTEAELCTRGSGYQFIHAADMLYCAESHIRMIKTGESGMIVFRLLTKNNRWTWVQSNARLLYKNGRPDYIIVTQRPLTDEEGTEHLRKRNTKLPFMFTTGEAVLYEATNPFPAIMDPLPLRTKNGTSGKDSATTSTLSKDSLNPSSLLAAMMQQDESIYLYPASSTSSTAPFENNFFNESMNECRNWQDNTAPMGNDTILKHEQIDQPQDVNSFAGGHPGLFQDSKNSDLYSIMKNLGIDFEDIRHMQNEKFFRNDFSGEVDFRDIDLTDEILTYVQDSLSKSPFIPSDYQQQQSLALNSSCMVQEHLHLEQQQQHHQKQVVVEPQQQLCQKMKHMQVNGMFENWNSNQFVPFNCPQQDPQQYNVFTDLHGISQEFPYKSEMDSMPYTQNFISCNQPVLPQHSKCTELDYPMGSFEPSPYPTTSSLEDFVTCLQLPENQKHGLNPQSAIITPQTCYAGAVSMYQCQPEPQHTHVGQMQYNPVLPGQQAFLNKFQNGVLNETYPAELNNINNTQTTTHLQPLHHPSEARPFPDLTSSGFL
Chain of Aromatase (Homo sapiens) (P11511 whole entry, looked up): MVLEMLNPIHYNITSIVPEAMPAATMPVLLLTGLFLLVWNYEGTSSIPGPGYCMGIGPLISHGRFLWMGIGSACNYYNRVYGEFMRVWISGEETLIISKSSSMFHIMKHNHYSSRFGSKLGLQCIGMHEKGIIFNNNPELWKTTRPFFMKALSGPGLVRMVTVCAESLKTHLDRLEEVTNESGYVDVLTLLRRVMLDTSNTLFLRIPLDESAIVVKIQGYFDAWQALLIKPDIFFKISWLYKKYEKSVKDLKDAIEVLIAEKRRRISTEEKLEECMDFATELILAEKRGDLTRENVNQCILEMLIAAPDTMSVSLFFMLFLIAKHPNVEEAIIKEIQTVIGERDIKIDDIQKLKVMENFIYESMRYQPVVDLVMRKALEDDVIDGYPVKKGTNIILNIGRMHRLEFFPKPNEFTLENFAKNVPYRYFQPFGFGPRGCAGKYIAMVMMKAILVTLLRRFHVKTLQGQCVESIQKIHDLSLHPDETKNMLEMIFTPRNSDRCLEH
Chain of Peroxisome proliferator-activated receptor gamma (Homo sapiens) (P37231 whole entry, looked up): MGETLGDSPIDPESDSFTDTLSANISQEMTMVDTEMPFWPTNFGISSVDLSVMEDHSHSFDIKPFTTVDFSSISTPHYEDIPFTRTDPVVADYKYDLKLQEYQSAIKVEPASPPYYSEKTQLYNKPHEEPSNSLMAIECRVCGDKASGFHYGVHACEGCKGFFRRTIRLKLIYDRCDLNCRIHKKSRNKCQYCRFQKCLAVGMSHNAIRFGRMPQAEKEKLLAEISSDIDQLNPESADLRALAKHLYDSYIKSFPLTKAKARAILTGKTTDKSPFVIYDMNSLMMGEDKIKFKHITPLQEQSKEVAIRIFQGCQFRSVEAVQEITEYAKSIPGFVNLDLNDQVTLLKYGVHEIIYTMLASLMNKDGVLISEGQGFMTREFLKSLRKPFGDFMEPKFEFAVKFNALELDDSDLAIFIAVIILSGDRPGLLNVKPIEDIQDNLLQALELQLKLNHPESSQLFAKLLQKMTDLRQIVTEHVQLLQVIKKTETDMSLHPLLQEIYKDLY

O=S(=O)(c1ccccc1)c1ccc(Cl)cc1
active: Potency [7] 68.6 µM
inactive: Potency [1] | Potency [2] | outcome [3] | Potency [4] | Potency [5] | Potency [6] | Potency [8] | Potency (Aromatase (Homo sapiens)) | Potency [9] | Potency [10] | Potency [11] | Potency [12] | Potency [13] | Potency [14] | Potency [15] | Potency [16]

CC1CC(=O)NN=C1c1ccc(NCC(C)(C)NCC(O)COc2cc(Cl)ccc2C#N)cc1 (stereo not drawn)
inactive: Potency [1] | Potency [2] | outcome [3] | Potency [5] | Potency [6] | Potency [17] | Potency [8] | Potency (Aromatase (Homo sapiens)) | Potency [9] | Potency [11] | Potency [18] | Potency [19] | Potency [14] | Potency [15] | Potency [16]
active: Potency [10] 6.68 µM

[O]=[Bi]
inactive: activity change, negative = cytotoxic [1] 1.51% [at 8.44 µM] | activity, negative = inhibition [2] -1.71% [at 8.44 µM] | activation [3] -0.257% [at 8.08 µM] | activity, negative = inhibition [4] -6.92% [at 6.71 µM] | activity, negative = cytotoxicity [5] -18.5% [at 6.72 µM] | activation [6] -1.87% [at 6.71 µM] | activity change, negative = inhibition [7] 3.19% [at 8.47 µM] | activity change, negative = cytotoxicity [8] 0.603% [at 8.47 µM] | activity, negative = inhibition (Aromatase (Homo sapiens)) 15.6% [at 8.47 µM] | activity change, negative = cytotoxicity [9] -5.72% [at 8.47 µM] | activation [10] -0.231% [at 8.47 µM] | viability change, negative = cytotoxic [11] -5.07% [at 8.47 µM] | activation [12] -4.02% [at 7.08 µM] | ratio activity, negative = inhibition [13] 6.53% [at 5.95 µM] | activity change, negative = cytotoxicity [18] -1.71% [at 5.95 µM] | activation [19] -9.19% [at 8.36 µM] | viability change, negative = cytotoxic [14] -0.248% [at 8.36 µM]

CC(=O)Nc1ccccc1C
inactive: Potency [1] | Potency [2] | outcome [3] | Potency [4] | Potency [6] | Potency [17] | Potency [7] | Potency [8] | Potency (Aromatase (Homo sapiens)) | Potency [9] | Potency [10] | Potency [11] | Potency [12] | Potency [13] | Potency [18] | Potency [19] | Potency [14] | Potency [15] | Potency [16]

CCC(C(=O)OCCN(CC)CC)c1ccccc1 (stereo not drawn)
inactive: Potency [1] | Potency [2] | outcome [3] | Potency [4] | Potency [5] | Potency [6] | Potency [17] | Potency [8] | Potency (Aromatase (Homo sapiens)) | Potency [9] | Potency [10] | Potency [11] | Potency [12] | Potency [13] | Potency [18] | Potency [19] | Potency [14] | Potency [16]

CC(C)OCC1CO1 (stereo not drawn)
inactive: Potency [1] | Potency [2] | outcome [3] | Potency [4] | Potency [5] | Potency [6] | Potency [17] | Potency [8] | Potency (Aromatase (Homo sapiens)) | Potency [9] | Potency [11] | Potency [12] | Potency [13] | Potency [18] | Potency [19] | Potency [14]
